# Active and inactive are the calls of the source. How the source made its calls: active means hit-call score of the fitted dose curve at least 0.9, where 1 is the maximum; inactive means score below 0.9.
# Read-out: DNA damage-inducible transcript 3 (DDIT3), DDIT3 (gene 1649)
# Test: LTEA_HepaRG_DDIT3: Life Technologies and Expression Analysis (LTEA) Assay for DNA damage-inducible transcript 3 (DDIT3) using HepaRG (AID 2283488)
# Details: mRNA level, 48 h; actives raise or lower the signal
# Protocol: LTEA_HepaRG is a cell based, multiplexed-readout assay that uses HepaRG, a human liver cell line, with measurements taken at 48 hours after chemical dosing on a 96-well plate.LTEA_HepaRG_DDIT3 is one of 102 assay component(s) measured in the LTEA HepaRG cell culture assay. It is a marker of Oxidative Stress.Data from the assay component LTEA_HepaRG_DDIT3 was analyzed into 1 endpoint. This assay endpoint, LTEA_HepaRG_DDIT3, was analyzed with bidirectional fitting relative to DMSO as the negative control and baseline of activity. Using a type of inducible reporter, measures of mRNA induction for gain or loss-of-signal activity can be used to understand regulation of transcription factor activity. To generalize the intended target to other relatable targets, this assay endpoint is annotated to the dna binding intended target family, where the subfamily is basic leucine zipper.
# A total of 1060 chemcials from the ToxCast library were tested in eight-point concentration-response experiments. Cell culture and cytotoxicity assays were conducted at Thermo Fisher Scientific's Custom Services facility (Madison, WI). A single lot of human HepaRG cells (Thermo Fisher Scientific, Frederick, MD) was used for the cell culture experiments. 96-well format collagen type I coated plates of human HepaRG cells were prepared using established methods. Briefly, cryopreserved HepaRG cells were thawed, plated at a density of approximately 100,000 cells/well in HepaRG Thaw, Plate, and General Purpose media (HPRG770, Thermo Fisher Scientific), and incubated for 48 hours. 0.5% DMSO was selected as vehicle control to balance the requisite need of DMSO in HepaRG cultures to maintain differentiation (for example, baseline metabolism, proportions of hepatocytes vs. cholangiocytes), while enabling further hepatic receptor pathway activation (for example, PXR and CAR) in response to chemical exposure. 48 hours after plating, the culture medium was replaced with HepaRG Serum-Free Incudtion Media. Cells were exposed to each test chemical in duplicate and maintained in CO2 incubators for another 48 hours. Chemical plates were thawed to room temperature and 200x concentrations of treatment groups were prepared. 8-point conentration-reponse curves were made with the highest exposure at 100 uM, followed by half-log dilutions, all in 0.5% DMSO. Each test plate contained variouse controls, induction positive controls (1mM phenobarbital), cytotoxicity positive controls ([…] aflatoxin B1), vehicle controls (0.5% DMSO), and total lysis controls (0.5% DMSO). Cell morphology images were taken using an Essen IncuCyte FLR automated microscope, with six 96-well plates imaged in about 24 minutes. Images were captured and exported and JPEG files. Spent culture media was transfered to black-well plates for the LDH assay, and remaining media was sorted at -80 C for later use. Cells were treated with RLT buffer and frozen until shipped for gene expression analysis. Total RNA was isolated from the cell suspension in 75 uL of Buffer RLT (Qiagen, Germantown, MD 20874) by Quintiles/Expression Analysis (Durham, NC) using a custom isolation procedure. Total RNA from each plate well was transferred to a preamplification plate. Fluidigm's 96.96 Dynamic ArrayTM (Fluidigm, Amsterdam, the Netherlands) technology was used for gene expression analyses by quantitative reverse transcription polymerase chain reaction (qRT-PCR, performed by Quintiles/Expression Analysis, Durham, NC)89. Standard TaqManTM Assays (Applied Biosystems/ThermoFisher Scientific, Foster City, CA) were used to assess the expression of 93 genes selected based on their selectivity and sensitivity to important hepatic receptors known to be modulated by environmental chemicals; importance in human hepatocyte functionality; and hepatotoxicity. […]
Structure (SMILES),outcome,AC50
CCCCC(CC)C(=O)O (stereo unspecified),inactive,
CCCCCCCCCCCCCCC,inactive,
CS(=O)(=O)c1ccc([C@@H](CC2CCCC2)C(=O)Nc2cnccn2)cc1Cl,,71.2 µM (active)
CC(=O)Nc1ccc(O)cc1,inactive,
O=C(CCCN1CCC(O)(c2ccc(Cl)cc2)CC1)c1ccc(F)cc1,,73.9 µM (active)
CCCCc1oc2ccccc2c1C(=O)c1cc(I)c(OCCN(CC)CC)c(I)c1,,56.8 µM (active)
O=C(c1ccccc1)c1ccccc1,inactive,
N=C(N)c1ccc(OCCCCCOc2ccc(C(=N)N)cc2)cc1,,3.45 µM (active)
CCCCCCCCCCCCOS(=O)(=O)O,,71.9 µM (active)
CCCCC=O,inactive,
OCC(CO)(CBr)CBr,inactive,
CN(Cc1cnc2nc(N)nc(N)c2n1)c1ccc(C(=O)N[C@@H](CCC(=O)O)C(=O)O)cc1,inactive,
O=C1NS(=O)(=O)c2ccccc21,inactive,
Cc1[nH]nc2c1N=C(c1ccccc1Cl)c1cc([N+](=O)[O-])ccc1N2,inactive,
CCC(C)c1ccccc1O (stereo unspecified),inactive,
CN(C)CCOC(c1ccccc1)c1ccccc1,inactive,
